The values that follow come from PubChem BioAssay (NCATS).

Molecules are shown by their SMILES. Inconclusive results are not listed. Unmarked numbers belong to inactive results. The source made the active and inactive calls. Calls come from the whole dose curve; as a rule, active = well fitted curve in the direction sought with a large enough effect; inconclusive = small, poorly fitted or top-dose-only effect, or another doubt; inactive = no such curve, though single readings can be large; an effect the other way counts as inactive or inconclusive. Residues, ends and D or L forms follow the SMILES beside them. *: point of attachment. Cbz = O=C(OCc1ccccc1)*

Thioredoxin reductase 1, cytoplasmic (Rattus norvegicus), sequence (O89049 whole entry, looked up): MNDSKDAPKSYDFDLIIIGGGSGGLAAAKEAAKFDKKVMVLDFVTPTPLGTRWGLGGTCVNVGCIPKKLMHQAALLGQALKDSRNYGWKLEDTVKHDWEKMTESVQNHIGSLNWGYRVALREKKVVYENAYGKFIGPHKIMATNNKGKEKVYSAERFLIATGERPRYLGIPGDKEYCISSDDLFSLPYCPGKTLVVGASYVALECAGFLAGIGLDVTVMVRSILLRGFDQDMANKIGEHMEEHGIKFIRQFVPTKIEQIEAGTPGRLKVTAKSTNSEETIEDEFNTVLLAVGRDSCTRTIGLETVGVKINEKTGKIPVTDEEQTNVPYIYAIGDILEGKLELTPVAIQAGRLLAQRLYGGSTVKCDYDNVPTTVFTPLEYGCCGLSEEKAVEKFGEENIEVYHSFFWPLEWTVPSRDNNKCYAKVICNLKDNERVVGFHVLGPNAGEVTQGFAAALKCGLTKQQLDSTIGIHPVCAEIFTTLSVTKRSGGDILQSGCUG

Tested on in the first assay: not listed separately
As to the kind of experiment: Quantitative high throughput screen for delayed death inhibitors of the malarial parasite plastid, 48 hour incubation (AID 488752). Note: % is set by controls: 0 for no effect and ±100 for the full control effect; nearly all actives have a fitted effect of over 65% in size. To be noted: Plasmodium falciparum growth; series mostly up to 28.7 µM; activity change, negative = inhibition: at the top concentration. Summed up:
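One-generation (48 h) growth assay: a decrease in luciferase signal from an integrated reporter in P. falciparum-infected red cells (0.1% parasitemia, 2% hematocrit) after compound exposure at 37 C indicates parasite inhibition.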
For the compound `C=CC1(C)CC(=O)C2(O)C(C)(O1)C(OC(C)=O)C(O)C1C(C)(C)CCC(O)C12C` (stereo unspecified), the “activity change, negative = inhibition” value was 3.16%.
On the same count and under the same terms, with `O=c1[nH]c(=O)c2nc3ccccc3nc2[nH]1` the figure was 10%; with `Cc1ccc2c(c1)C(N1CCN(C)CC1)=Nc1cccnc1N2`, 5.51%; with `NS(=O)(=O)c1cccc2c1c([N+](=O)[O-])cc1nc(O)c(O)nc12`, 19%.
For the compound `CCN(c1nc(N)c(C(=O)N=C(N)N)nc1Cl)C(C)C`, the “activity change, negative = inhibition” value is -44.7%.
As to `O=c1ccc2c(OCCCCc3ccccc3)c3ccoc3cc2o1`, the “activity change, negative = inhibition” value was -3.2%.
As for `Cc1nc(N=Nc2cc(S(=O)(=O)O)c3cc([N+](=O)[O-])cc(S(=O)(=O)O)c3c2)c(COP(=O)(O)O)c(C=O)c1O`, the “activity change, negative = inhibition” value is 3.6%.
Same read-out and setting: with `CCCCCCC/C=C\CCCCCCCCC(=O)O` the figure was -11.9%.
Take `Cc1ccc([N+](=O)[O-])cc1S(=O)(=O)N(C)C`: the Potency entry was “inactive”.
Consider `O=C(O)c1ccccc1Nc1cccc(OCc2ccc3ccccc3n2)c1`, for which the “activity change, negative = inhibition” value is 9.1%.

The next assay addresses Thioredoxin reductase 1, cytoplasmic (Rattus norvegicus) (UniProt O89049). As to the kind of experiment: qHTS Assay for Substrates of Mammalian Selenoprotein Thioredoxin Reductase 1 (TrxR1) (AID 488772).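 Note: 0% is about no effect; a drop in NADPH fluorescence below the no-compound background marks a TrxR1 substrate.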 To be noted: purified TrxR1, NADPH consumption substrate assay; series mostly up to 57.1 µM; activity change, negative = NADPH consumption: at the top concentration. Summed up: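 In this dual-purpose format, potential substrates are identified from the first fluorescence read after selenite addition, not from the 8-minute delta. Rat enzyme is preincubated with NADPH and then with compound at ~22 deg C.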
On to `N=C(N)c1ccc(OCCCCCOc2ccc(C(=N)N)cc2)cc1` (tested in a mixture with another compound), for which the “activity change, negative = NADPH consumption” value is -9.46%.
As for `Cc1nc2c(OCc3ccccc3)cccn2c1CC#N`, the “activity change, negative = NADPH consumption” value is -6.53%.
Same read-out and setting: with `O=C(O)C1=CCCN(CCON=C(c2ccccc2)c2ccccc2)C1` the figure was -2.93%.
The same measure, in the same setting: with `CC(=O)SC1CC2=CC(=O)CC[C@]2(C)C2CC[C@@]3(C)C(CC[C@@]34CCC(=O)O4)C12` (stereo partly specified) the figure was -8.18%; with `COc1ccc(CCn2nnnc2C2(c3ccc(C)cc3)CC2)cc1`, -5.63%; with `CC(C)[C@@H]1CC[C@@H](C)C[C@@H]1P(=O)(c1ccccc1)c1ccccc1`, -3.82%.
`CCCCOc1cc(CC2CNC(=O)N2)ccc1OC` (stereo unspecified): the “activity change, negative = NADPH consumption” value was -6.57%.
On the same count and under the same terms, with `O=c1cc(O)cc(/C=C/c2ccc(O)c(O)c2)o1` the figure was 1.55%; with `Nc1ncnc2c1ncn2C1CCCO1` (stereo unspecified), 9.45%.
On the same count and under the same terms, with `O=C(O)C1=CC(=C(c2ccc(O)c(C(=O)O)c2)c2ccc(O)c(C(=O)O)c2)C=CC1=O` the figure was 6.88%; with `CCCn1c(=O)c(C)cn2nc(N)nc12`, 233%; with `C=CC1(C)CC(=O)C2(O)C(C)(O1)C(OC(C)=O)C(O)C1C(C)(C)CCC(O)C12C` (stereo unspecified), -0.379%.
Same read-out and setting: with `CC(C)C[C@H](NC(=O)C1OC1C(=O)O)C(=O)NCCCCN=C(N)N` (stereo partly specified) the figure was -5.77%; with `O=C(O)CCC/C=C\C[C@@H]1[C@@H](/C=C/[C@H](O)C2Cc3ccccc3C2)[C@@H](F)C[C@@H]1O`, 1.61%; with `CC(C)[C@H](NC(=O)OCc1ccccc1)C(=O)N[C@H](C=O)Cc1ccccc1` (Cbz-Val-Phe-aldehyde), -5.15%.
Take `NC(=Nc1ccccc1)NC(=O)c1nc(Cl)c(N)nc1N`: the “activity change, negative = NADPH consumption” value is 19.2%.
For the compound `N[C@H](C(=O)O)[C@H](Cc1ccccc1)C(=O)O`, the “activity change, negative = NADPH consumption” value was -12%.
`CC(=O)O[C@H]1Cc2ccccc2N(C(N)=O)c2ccccc21`: the “activity change, negative = NADPH consumption” value was -3.02%.
On the same count and under the same terms, with `NC[C@@H]1O[C@H](c2ccccc2)Cc2c1ccc(O)c2O` the figure was -11.7%.
`Cc1ccc2c(c1)C(N1CCN(C)CC1)=Nc1cccnc1N2`: the “activity change, negative = NADPH consumption” value was -0.025%.
Still for that read-out and setting: with `Nc1nc2c(nc(Br)n2C2OC3COP(=O)(O)O[C@@H]3C2O)c(=O)[nH]1` (stereo partly specified) the figure was -6.24%.
As to `NCC(O)C1CCCCCCC1` (stereo unspecified), the “activity change, negative = NADPH consumption” value is -10.4%.
`CCN(c1nc(N)c(C(=O)N=C(N)N)nc1Cl)C(C)C`: the “activity change, negative = NADPH consumption” value is -10.2%.
Same read-out and setting: with `O=c1ccc2c(OCCCCc3ccccc3)c3ccoc3cc2o1` the figure was -0.0993%; with `CC(C)NC[C@H](O)COc1cccc2ccccc12`, -6.21%; with `Cc1nc(N=Nc2cc(S(=O)(=O)O)c3cc([N+](=O)[O-])cc(S(=O)(=O)O)c3c2)c(COP(=O)(O)O)c(C=O)c1O`, -11.3%.
Turning to `CN1CC(O)C(O)C(O)C1CO` (stereo unspecified), the “activity change, negative = NADPH consumption” value was -8.29%.
On the same count and under the same terms, with `C=C1C[C@@]23CC[C@H]4[C@@](C)(CCC[C@@]4(C)C(=O)O)[C@@H]2CC[C@]1(O)C3` the figure was -16.8%.
Same read-out and setting: with `O=C(O)c1ccccc1Nc1cccc(OCc2ccc3ccccc3n2)c1` the figure was -11.6%; with `CCCCCCC(=O)OC1CC(C)(C)NC(C)(C)C1`, -4.51%.
On the same count and under the same terms, with `O=C(O)/C(=C/c1c(C(=O)O)[nH]c2cc(Cl)cc(Cl)c12)c1ccccc1` the figure was -10%.
